Nine compounds from PubChem BioAssay (NCI) can be followed below.

This is part of a sample that, as a whole, favours compounds with a hit. Of some 83,000 tested, about 20% had one in any assay.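 Testing used 96-well plates and a 48-hour single-concentration exposure. Example: -40 means 40% of the starting cells died.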 Unmarked numbers belong to inactive results. Calls of active or inactive are those of the source. The calls were made as follows: active = growth percent below 10; inactive = the rest.

Some test systems named below: RPMI-8226 leukemia; OVCAR-8 ovarian; OVCAR-5 ovarian; OVCAR-4 ovarian; SK-OV-3 ovarian; IGROV1 ovarian; OVCAR-3 ovarian; HS 578T breast; NCI/ADR-RES ovarian; T-47D breast; BT-549 breast; MDA-MB-435 melanoma; SW-620 colon; MCF7 breast; HCT-116 colon; HCC-2998 colon; KM12 colon.
Holding throughout (assay): NCI-60 one-dose screen, 48 h (100 = growth as untreated, 0 = no growth, -100 = all killed)
Common to all, as to settings: 10 µM unless noted

As for `Cc1nc(C)c(C)nc1C`, the growth with RPMI-8226 leukemia was 104%; in the test with OVCAR-8 ovarian, 91.8%; in the test on OVCAR-5 ovarian it was 115%; with OVCAR-4 ovarian, 114%; in the test with SK-OV-3 ovarian it was 96.5%; with IGROV1 ovarian, 108%. Moreover, the growth was 109% in the test on OVCAR-3 ovarian; 85.6% in the test on HS 578T breast; 109% with NCI/ADR-RES ovarian; 92.5% with T-47D breast; 110% in the test with BT-549 breast; 108% in the test with MDA-MB-435 melanoma. The growth in the test with SW-620 colon is 103%; in the test with MCF7 breast, 101%; in the test with HCT-116 colon, 98.4%; in the test on HCC-2998 colon, 95.6%; with KM12 colon, 105%.
Turning to `OCCNc1nc(NCCO)nc(Nc2ccc(C3=NN(c4cc(Cl)cc(Cl)c4)C(c4ccc(C(F)(F)F)cc4)C3)cc2)n1` (stereo not drawn), the growth in the test on RPMI-8226 leukemia was -1.42% (active); with OVCAR-8 ovarian, 39.5%; with OVCAR-5 ovarian it was 89%; with OVCAR-4 ovarian, 53.6%; with SK-OV-3 ovarian, 70.1%; with IGROV1 ovarian, 41.7%. Besides, the growth in the test on OVCAR-3 ovarian is 4.39% (active); with HS 578T breast, 43.6%; in the test with NCI/ADR-RES ovarian, 55.6%; with T-47D breast it was 53.5%; in the test on BT-549 breast it was 60.8%; in the test on MDA-MB-435 melanoma it was 42.1%. The growth with SW-620 colon was 60.1%; in the test on MCF7 breast, 10.7%; in the test on HCT-116 colon, 32.7%; in the test with HCC-2998 colon, 45.1%; in the test with KM12 colon it was 26%.
As to `C=C(C)[C@@H]1CCC=C2CC[C@]3(C)[C@H](CC[C@@H]4[C@@]5(C)CCCNC(C)(C)[C@@H]5CC[C@]43C)[C@H]21`, the growth in the test on RPMI-8226 leukemia is -11.9% (active); in the test with OVCAR-8 ovarian, 3.48% (active); in the test on OVCAR-5 ovarian it was 56.4%; in the test with OVCAR-4 ovarian, 36.7%; with SK-OV-3 ovarian, 112%; in the test on IGROV1 ovarian, 23.5%. Moreover, the growth was 41.2% in the test on OVCAR-3 ovarian; 97.2% in the test with HS 578T breast; 55.1% in the test with NCI/ADR-RES ovarian; 60.2% in the test with T-47D breast; 89.2% with BT-549 breast; 16.8% in the test on MDA-MB-435 melanoma. Moreover, the growth in the test on SW-620 colon is -50.2% (active); with MCF7 breast it was 0.921% (active); in the test with HCT-116 colon, -54.8% (active); in the test on HCC-2998 colon it was 5.32% (active); in the test with KM12 colon, 19.9%.
Take `Cc1[nH]c2ncnc(Oc3ccc(NC(=O)Nc4ccc(Cl)c(C(F)(F)F)c4)cc3)c2c1C`: the growth with RPMI-8226 leukemia is 44.7%; in the test with OVCAR-8 ovarian, 52%; with OVCAR-5 ovarian it was 98%; with OVCAR-4 ovarian it was 90.1%; in the test on SK-OV-3 ovarian, 91.9%; with IGROV1 ovarian it was 54.6%. For the same compound, the growth is 56.3% with OVCAR-3 ovarian; 73.8% with HS 578T breast; 64.5% with NCI/ADR-RES ovarian; 36.9% with T-47D breast; 79.4% in the test with BT-549 breast; 45.4% in the test on MDA-MB-435 melanoma. The growth is 77.9% in the test with SW-620 colon; 31.6% with MCF7 breast; 42.4% in the test on HCT-116 colon; 60.5% in the test with HCC-2998 colon; 27.3% in the test with KM12 colon.
For `CN(C)[C@@H]1C(=O)C(C(N)=O)=C(O)[C@@]2(O)C(=O)C3=C(O)c4c(O)cc(CN5CCc6ccccc6C5)c(Cl)c4C[C@H]3C[C@@H]12`, the growth was -46.2% (active) with RPMI-8226 leukemia; -80.9% (active) in the test with OVCAR-8 ovarian; -87.1% (active) in the test on OVCAR-5 ovarian; -44.5% (active) with OVCAR-4 ovarian; -93.3% (active) in the test with SK-OV-3 ovarian; -73.2% (active) with IGROV1 ovarian. Further, the growth in the test on OVCAR-3 ovarian is -83.3% (active); with HS 578T breast it was -57.7% (active); in the test on NCI/ADR-RES ovarian, -83.7% (active); in the test with T-47D breast, -41.4% (active); with BT-549 breast, -83.3% (active); in the test on MDA-MB-435 melanoma, -75.7% (active). Further, the growth with SW-620 colon was -72.4% (active); with MCF7 breast, -68.8% (active); with HCT-116 colon, -90.5% (active); in the test with HCC-2998 colon, -67.1% (active); in the test on KM12 colon, -82.9% (active).
For the compound `COc1ccc(/C(=N\O)c2cc(C)c(OC)c(C)c2)cc1O`, the growth was 12.7% in the test with RPMI-8226 leukemia; 15.3% in the test on OVCAR-8 ovarian; 46.7% in the test with OVCAR-5 ovarian; 67% with OVCAR-4 ovarian; 51.2% in the test with SK-OV-3 ovarian; 30.3% with IGROV1 ovarian. In addition, the growth with OVCAR-3 ovarian is 10.1%; in the test on HS 578T breast, 33.5%; with NCI/ADR-RES ovarian, 28.6%; in the test with T-47D breast, 84.9%; in the test on BT-549 breast it was 19.3%; with MDA-MB-435 melanoma, -23.8% (active). The growth is 31% with SW-620 colon; 19.1% in the test with MCF7 breast; 6.63% (active) in the test with HCT-116 colon; 26.2% with HCC-2998 colon; 14.8% with KM12 colon.
For `Nc1c(C(=O)Nc2cccc3ccccc23)sc2nc3c(cc12)CCCCCC3`, the growth was 30.4% with RPMI-8226 leukemia; 19.8% with OVCAR-8 ovarian; 49.3% with OVCAR-5 ovarian; 59% in the test with OVCAR-4 ovarian; 25.7% in the test with SK-OV-3 ovarian; 44.8% in the test on IGROV1 ovarian. The growth in the test on OVCAR-3 ovarian was -36.8% (active); in the test on HS 578T breast it was 28.6%; with NCI/ADR-RES ovarian it was 20.6%; in the test with T-47D breast, 36.5%; in the test with BT-549 breast, 32%; in the test with MDA-MB-435 melanoma, -39.3% (active). Further, the growth in the test with SW-620 colon is 22.4%; in the test with MCF7 breast it was 20.6%; in the test with HCT-116 colon it was 7.05% (active); in the test on HCC-2998 colon, 43.3%; in the test on KM12 colon, 21.9%.
Take `CCc1c(C(=O)N[C@@H](C(=O)OCc2ccccc2)C(C)O)[nH]c2ccc(Cl)cc12` (stereo partly drawn): the growth in the test with RPMI-8226 leukemia is 82.7%; in the test on OVCAR-8 ovarian, 59.2%; in the test with OVCAR-5 ovarian it was 69.1%; with OVCAR-4 ovarian it was -46.9% (active); in the test with SK-OV-3 ovarian, 59.3%; in the test with IGROV1 ovarian, 46.3%. The growth in the test with OVCAR-3 ovarian was 29.4%; with HS 578T breast, 40.6%; in the test with NCI/ADR-RES ovarian, 68.2%; in the test with T-47D breast it was 47.5%; in the test with BT-549 breast, 90.8%; with MDA-MB-435 melanoma, 87.9%. In addition, the growth is 54.4% in the test on SW-620 colon; 65.6% with MCF7 breast; 18.9% in the test on HCT-116 colon; 101% with HCC-2998 colon; 77.3% with KM12 colon.
With `CC(=O)ON1CCCC(P(=O)(OCOC(=O)C(C)(C)C)OCOC(=O)C(C)(C)C)C1=O` (stereo not drawn), the growth with RPMI-8226 leukemia is -47.5% (active); in the test on OVCAR-8 ovarian, -0.681% (active); with OVCAR-5 ovarian it was 17.7%; in the test with OVCAR-4 ovarian it was 13.3%; with SK-OV-3 ovarian it was 6.56% (active); with IGROV1 ovarian it was -28.4% (active). Moreover, the growth is 2.58% (active) in the test on OVCAR-3 ovarian; 1.28% (active) in the test with HS 578T breast; -2.01% (active) with NCI/ADR-RES ovarian; 16.4% in the test with T-47D breast; -1.15% (active) in the test on BT-549 breast; 27% in the test with MDA-MB-435 melanoma. In addition, the growth in the test with SW-620 colon was 16.5%; with MCF7 breast, -1.76% (active); with HCT-116 colon, 0.623% (active); in the test with HCC-2998 colon, -36.8% (active); in the test on KM12 colon, -11.5% (active).
